Source: PubChem BioAssay
A selection: hits, their analogues and other compounds. The true share with any hit is near 10%.
SW480 rereplic: induces DNA re-replication in SW480 colon adenocarcinoma cells; Potency, µM (highest dose often 46.1 µM), inactives show top-dose re-replication activation, hits mostly activators; hit rate 1.8% among 340,000; SW480 DNA re-replication, Hoechst DNA content imaging, 48 h; note: % of control where 0% means no effect; nearly all actives have a fitted effect of over 55% in size
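Compounds, transferred as 23 nL by pin tool, were incubated with cells for 48 hr; DNA content per nucleus was then quantified by Hoechst staining and fluorescence plate imaging.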
MCF10A rereplic: DNA re-replication induction in MCF 10a cells; MCF 10A DNA re-replication, Hoechst nuclear intensity, 48 h; AID 624296; hit rate 2.9% among 350,000; Potency, µM (highest dose often 46.1 µM), for inactives: at the highest dose activity, positive = re-replication, actives largely listed as activators; note: % of control where 0% means no effect; nearly all actives have a fitted effect of over 50% in size
Gal4-VP16 FLuc: inhibits Gal4-VP16 luciferase reporter, ROR gamma counter-screen; Drosophila S2 Gal4-VP16 UAS-luciferase, luminescence, 20 h; Potency, µM (titrated, usually from 53.6 µM), inactives show at the top dose activity, negative = inhibition, usual class: inhibitors; hit rate 3.5% among 310,000;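 note: Gal4-VP16 expression switched on by copper sulfate through the metallothionein promoter; % is set by controls: 0 for no effect and ±100 for the full control effect; nearly all actives have a fitted effect of over 50% in size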
ELG1 repair inh: ELG1-dependent DNA repair inhibition; HEK293T ELG1-luciferase reporter, luminescence, 16 h; DNA damage induced by 5-fluorouridine; Potency, µM (doses to about 46.1 µM), for inactives: at the top dose activity change, negative = inhibition, usual class: inhibitors; hit rate 2.3% among 330,000; note: % is set by controls: 0 for no effect and ±100 for the full control effect; nearly all actives have a fitted effect of over 55% in size
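Quantitative HTS, concentration-response format. 2,000 cells/well co-treated with 5-fluorouridine and compound, 16 hr in 5% CO2 at 37 °C; ONE-Glo luminescence read after 30 min.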
RORgamma inh: inhibitors of mouse ROR gamma transcriptional activity | Potency, µM (top dose mostly 53.6 µM), without a hit: at the top dose activity change, negative = inhibition, usual class: inhibitors | P51450 | AID 2551 | Drosophila S2 Gal4-RORgamma UAS-luciferase reporter, 20 h | hit rate 5.4% among 310,000; note: % is set by controls: 0 for no effect and ±100 for the full control effect; nearly all actives have a fitted effect of over 60% in size
Target sequence (P51450 whole entry, looked up, the tested form may be a part): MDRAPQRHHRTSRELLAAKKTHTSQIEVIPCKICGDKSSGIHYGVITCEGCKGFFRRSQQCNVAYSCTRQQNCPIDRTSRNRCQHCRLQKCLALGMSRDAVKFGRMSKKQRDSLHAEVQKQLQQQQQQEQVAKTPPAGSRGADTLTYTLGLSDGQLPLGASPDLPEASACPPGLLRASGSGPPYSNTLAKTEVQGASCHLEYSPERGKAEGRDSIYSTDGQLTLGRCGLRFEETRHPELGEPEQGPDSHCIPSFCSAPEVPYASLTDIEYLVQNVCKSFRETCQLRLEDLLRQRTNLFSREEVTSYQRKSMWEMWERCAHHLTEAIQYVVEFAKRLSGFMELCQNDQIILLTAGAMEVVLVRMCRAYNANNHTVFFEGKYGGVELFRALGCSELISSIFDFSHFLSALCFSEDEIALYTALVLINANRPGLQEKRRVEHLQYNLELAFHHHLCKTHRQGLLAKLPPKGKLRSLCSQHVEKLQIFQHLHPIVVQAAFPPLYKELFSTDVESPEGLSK
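A Gal4/UAS one-hybrid system in insect cells: metallothionein-promoter Gal4–ROR gamma fusion plus Photinus luciferase reporter. Copper sulfate 700 uM final, 20 hr ambient incubation, luminescent detection after 10 min with reagent.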
The depositor's hits bear a star; u = inconclusive; x = no result shown; [ ] = dose if it differs, or a comment. Calls come from the whole dose curve; as a rule, active = well fitted curve in the direction sought with a large enough effect; inconclusive = small, poorly fitted or top-dose-only effect, or another doubt; inactive = no such curve, though single readings can be large; an effect the other way counts as inactive or inconclusive. Potency is the fitted concentration of half-maximal effect.

SMILES	SW480 rereplic	MCF10A rereplic	Gal4-VP16 FLuc	ELG1 repair inh	RORgamma inh
COc1ccc(S(=O)(=O)Nc2ccc3c(c2)C(=O)N([C@@H](C)CO)C[C@H](C)[C@H](CN(C)S(=O)(=O)c2ccc(F)cc2)O3)cc1	3%	13%	x	21µM*	x
O=c1c(O)c(-c2ccccc2)oc2cc(O)cc(O)c12	-1%	u	-6%	13µM*	8%
CC(C)(C)c1csc(NC(=O)c2cccnc2)n1	50%	1%	16%	14%	u
O=C(N/N=C/c1ccncc1)c1ccc(-n2cccc2)cc1	2%	13%	-4%	0%	-6%
CCN(CC)C(=O)c1[nH]cnc1C(=O)N[C@@H](C)C(=O)OCc1ccccc1	-1%	18%	-6%	-5%	-24%
O=C(N/N=C/c1cc(Cl)ccc1O)C(=O)Nc1ccccc1OC(F)(F)C(F)F	u	u	2.5µM*	u	0.89µM*
O=C(Nc1ccc(NC(=O)c2ccc(Cl)cc2Cl)cc1)c1cccs1	19%	23%	-26%	-3%	-27%
Cc1ccc(S(=O)(=O)NCC(=O)Nc2cccc([N+](=O)[O-])c2)cc1	-1%	-3%	-14%	-9%	23%
Cc1ccc(C)c(NC(=S)NC2CC3CCCC(C2)N3CC(C)C)c1 (centres undefined)	-1%	10%	u	0%	14µM*
CC(C)OC(=O)c1cc2c(ccn2C)n1CC(=O)N(Cc1ccccc1)c1ccc(F)cc1	u	6.5µM*	u	8%	6%
C=CCNC(=S)Nc1sc2c(c1C(=O)OCC)CCN(C(=O)OCC)C2	-10%	u	6.3µM*	x	2.5µM*
O=C(c1csnn1)N1CCC2(CC1)CCN(c1ccccn1)CC2	x	x	-11%	x	26%
COc1ccnc(Oc2ccccc2)c1C(=O)N/C=N/OCc1ccc(F)cc1Cl	-2%	u	-11%	18µM*	u
COc1ccc(-c2nc(NC(=O)C3CCN(c4nc5ccccc5o4)CC3)sc2C)cc1	u	20%	u	12µM*	-44%
CC1=NN(C(=O)Cc2ccc([N+](=O)[O-])cc2)C(O)(c2cccnc2)C1 (centres undefined)	-1%	-4%	-6%[0.365 µM]	17%	14µM*
COc1ccc(NS(=O)(=O)c2ccc(NC(=O)c3ccc(CN4CCOCC4)cc3)cc2)cc1	u	u	3%	-9%	14µM*
O=C(O)c1cccc(NC(=S)NCc2ccccc2)c1	-1%	1%	-3%	21%	-3%
COCCCNC(=O)c1ccc(-n2nc(C(F)(F)F)cc2-c2cccs2)cc1	-7%	3%	-19%	u	38%
CCCC1(c2ccccc2)NC(=O)N(CC(=O)Nc2ccccc2C(F)(F)F)C1=O (centres undefined)	-21%	-1%	-5%	10%	19%
O=S(=O)(NCc1cccs1)c1ccc(Br)cc1	-12%	10%	-1%	-2%	u
COc1ccc(C(CC(=O)c2ccc(O)cc2)S(=O)(=O)c2ccc(C)cc2)cc1 (centres undefined)	-4%	7%	10µM*	u	1.8µM*
CN(C)S(=O)(=O)N1CCC(Oc2cccc(C(=O)NC3CCCCC3)c2)CC1	u	14%	u	-17%	u
COc1ccc(-c2nc(CSCC(=O)NCCCN3CCCC3=O)c(C)o2)cc1	0%	-2%	11µM*	10%	-24%
CC(=O)N=c1c(C#N)cc2c(=O)n3ccccc3nc2n1Cc1ccccc1	5.8µM*	8.2µM*	5%	5%	-10%
COc1ccc(NS(=O)(=O)c2cccc(C(=O)NCC(c3ccco3)N(C)C)c2)cc1 (centres undefined)	-14%	10%	x	8%	x
SMILES	SW480 rereplic	MCF10A rereplic	Gal4-VP16 FLuc	ELG1 repair inh	RORgamma inh
Cc1nnc(SCc2ccc(CSc3nnc(C)c(=O)[nH]3)cc2)[nH]c1=O	-3%	-4%	-1%	8%	-7%
O=C1c2ccccc2-c2c1cccc2C(=O)N1CCCCCC1	23µM*	-2%	-2%	-3%	-11%
CC(C)(C)OC(=O)N1CCN(C(=O)c2[nH]cnc2C(=O)Nc2ccc(Cl)cc2)CC1	-2%	12%	x	21µM*	x
Nc1ccc(Oc2ccc3c(c2)C(=O)NC3=O)cc1	2%	0%	0%	12%	6%
Cc1ccc2c(c1)[nH]c1c(N3CCN(Cc4ccccc4)CC3)ncnc12	u	u	3.2µM*	18µM*	u
Cc1c(NC(=O)c2ccc3c(c2)C(=O)N(CC2CCCO2)C3=O)cccc1C(=O)O (centres undefined)	4.1µM*	-1%	-1%	u	-29%
COc1ccc(N2CCN(C(=O)CSc3nnc4n3C(C)(C)Cc3ccccc3-4)CC2)cc1	-6%	6%	x	21µM*	27%[0.365 µM]
COc1ccc(-c2nc(-c3ccc(NC(=O)c4ccncc4)cc3)no2)cc1OC	1%	11%	-10%	u	u
COC(=O)N/N=C/c1cc(Cl)cc(Cl)c1OCc1ccc(F)cc1	u	0%	-26%	-8%	-1%
O=[N+]([O-])c1c(NCCO)cc(N2CCCCCC2)c2nonc12	17%	35%	1%	-1%	u
Cc1cc2ccccn2c1C(=O)c1ccc([N+](=O)[O-])o1	21µM*	u	u	u	-41%
CC(=O)N/N=C/c1cc(C(C)C)cc(/C=N/NC(C)=O)c1O	15µM*	18µM*	-6%	9%	-1%
Cc1cc(N2CCCC2)nc2ccccc12	-119%	u	8%[10 µM]	2%	-11%
COc1ccccc1CNC(=O)[C@@H](NC(=O)C1CCN(C(=O)[C@@H]2CCCN2C(=O)OC(C)(C)C)CC1)C(C)C	-1%	14%	12%	u	7.9µM*
FC(F)(F)c1nc(N2CCCC2)ncc1-c1nnnn1-c1ccc(Cl)cc1	8%	u	16µM*	u	-40%
COc1ccc([N+](=O)[O-])cc1NC(=O)c1ccc(N(Cc2ccccc2Cl)S(C)(=O)=O)cc1	x	-1%	0%	-9%	15%
O=C(Nc1ccc(NS(=O)(=O)c2ccccc2)cc1)c1ccccc1Cl	-1%	0%	x	u	x
COc1ccc(Cl)c2sc(N(CCN(C)C)C(=O)CCS(=O)(=O)c3ccc(C)cc3)nc12	-18%	u	x	6%	x
C=C1C(=O)O[C@H]2[C@H]1[C@H](OC(=O)/C(C)=C\C)C[C@]1(CO1)[C@@H]1[C@H](OC(C)=O)C=C(C)[C@]21O	u	3.3µM*	x	x	x
Cc1c(C(=O)OCC2CCCO2)[nH]c2c1C(=O)CC(c1ccco1)C2 (centres undefined)	2.9µM*	3.7µM*	-6%	u	u
c1ccc(-c2nc(N3CCOCC3)c3ccccc3n2)nc1	u	u	5.6µM*	16µM*	2.5µM*
COc1cccc([C@@H]2CC=C(C(=O)O)CN2S(=O)(=O)c2ccc(C)cc2)c1	-3%	10%	x	26%	x
Cc1ccccc1OCC(=O)OCC(=O)NC1CC1	-4%	0%	x	17%	x
N#C/C(=C(/O)CCl)c1nnc2n1CCCCC2	-5%	-1%	-27%	4%	u
